Laboratory results as given in PubChem BioAssay AID651997 (Sanford-Burnham Center for Chemical Genomics, 2013).
Among all 2,400 compounds or so, about 700 (29%) were called active. A selection follows. A number with no mark means an inactive call.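 How the source made its calls: active means inhibition of at least 50%; inactive means the rest.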

The molecules below were run against G-protein coupled receptor 183 (Homo sapiens) (UniProt P32249) (assay: EBI2 antagonist hit retest, beta-arrestin, confirmation, cell-based, single concentration, luminescence, 7a,25-OHC stimulation (AID 651997)). Conditions: 7a,25-OHC antagonism, at 5 µM, active compounds read high.
Sequence of G-protein coupled receptor 183 (Homo sapiens) (P32249 whole entry, looked up): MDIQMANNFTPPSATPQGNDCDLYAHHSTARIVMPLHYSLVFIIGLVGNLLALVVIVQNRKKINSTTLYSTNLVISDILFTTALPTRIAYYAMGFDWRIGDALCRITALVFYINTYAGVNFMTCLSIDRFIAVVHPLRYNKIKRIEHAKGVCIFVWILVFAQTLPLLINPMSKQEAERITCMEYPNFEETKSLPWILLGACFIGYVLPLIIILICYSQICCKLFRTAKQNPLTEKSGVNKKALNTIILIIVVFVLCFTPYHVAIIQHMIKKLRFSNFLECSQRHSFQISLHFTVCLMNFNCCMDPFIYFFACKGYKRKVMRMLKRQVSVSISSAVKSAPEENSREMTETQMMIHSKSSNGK

| SMILES | inhibition |
| --- | --- |
| Cc1ccc(OCC(=O)N2CCN(S(=O)(=O)c3ccc(Cl)s3)CC2)cc1C | 79% (active) |
| CCN1CCN(C(=O)CSc2ccc(C)cc2)CC1 | 27.6% |
| Cc1cc(OCCOc2cccc3cccnc23)c(C)cc1Cl | 38.3% |
| COc1ccc(OCC(=O)N2CCN(C(=O)COc3ccccc3)CC2)cc1 | 24.9% |
| COc1ccc2cc(C3=CC(=O)C[C@H](c4ccc5c(c4)OCO5)C3)ccc2c1 | 51.4% (active) |
| Fc1ccccc1/C=N/Nc1cc(N2CCCCC2)ncn1 | 55% (active) |
| Cc1ccc(N2CC(C(=O)Nc3ccc(S(=O)(=O)N4CCCC4)cc3)CC2=O)cc1C (centres undefined) | 34.7% |
| COc1ccc(/C=C/C(=O)c2ccc(OC)cc2O)cc1 | 41.6% |
| CCC1Nc2ncnc(N3CCN(c4ccccc4)CC3)c2N(Cc2ccc(Cl)cc2)C1=O (centres undefined) | 86.9% (active) |
| N#Cc1ccc(C2=CC(=O)C[C@H](c3ccc(Cl)cc3)C2)cc1 | 53.7% (active) |
| CCOC(=O)C1CCN(C(=O)COc2cc(C)c(Br)c(C)c2)CC1 | 59% (active) |
| Cc1ccc(CSCCNC(=O)CN(c2ccc(F)cc2)S(C)(=O)=O)cc1 | 23.3% |
| FC(F)(F)Oc1ccccc1C(c1nnnn1C1CCCCC1)N1CCN(C/C=C/c2ccccc2)CC1 (centres undefined) | 23% |
| CCCC1CCC(=NNC(=S)NCCc2ccccc2)CC1 (centres undefined) | 23.4% |
| Cc1cc(OCC(=O)N2CCN(c3ncccn3)CC2)ccc1Cl | 50.9% (active) |
| O=C(NCCCc1ccccc1)C1CCC(=O)N(CCc2ccc(Cl)cc2)C1 (centres undefined) | 41.6% |
| Cc1cccc(N2CCN(C(=O)c3cc4c(=O)[nH]c5ccccc5c4n3C)CC2)c1C | 75.1% (active) |
| O=C(/C=C/c1cccc([N+](=O)[O-])c1)N1CCN(Cc2ccccc2)CC1 | 29.4% |
| O=C(CSc1ccccc1)Nc1cc(Cl)ccc1Oc1ccccc1 | 45% |
| CCOC(=O)N1CCN(C(=O)COc2ccc(Br)cc2)CC1 | 75.6% (active) |
| O=C(Nc1ccc(S(=O)(=O)N2CCCCC2)cc1)C1CC(=O)N(c2ccc(F)cc2)C1 (centres undefined) | 17.5% |
| Cc1cc(C)c2c(=O)n3c(nc2c1)C(CC(C)C)NC(=O)c1cc2ccccc2cc1-3 (centres undefined) | 61.4% (active) |

| SMILES | inhibition |
| --- | --- |
| COc1ccc(OC)c(C(=O)c2coc3ccc(O)c(CN4CCOCC4)c23)c1 | 22.3% |
| Cc1cccc(-n2c(O)c(C=Nc3ccccc3N)c(=O)[nH]c2=O)c1 | 13.2% |
| Cc1cc(C)cc(Oc2nc3c(C)cccn3c(=O)c2/C=C(\C#N)C(=O)NC2CCS(=O)(=O)C2)c1 (centres undefined) | 44.9% |
| Cc1cccc(N=C2NC(=O)/C(=C/c3cn(C)c4ccccc34)S2)c1 | 33.9% |
| Cc1cc(Cl)c2oc(C(=O)N3CCC(O)(c4ccccc4)CC3)c(C)c2c1 | 43.3% |
| Fc1ccc(N2CCN(Cc3cnc(Oc4ccc(Br)cc4)s3)CC2)cc1 | 40.8% |
| Cc1ccc(SCC(=O)N2CCN(c3ccc(F)cc3)CC2)cc1 | 33.8% |
| Cc1ccc(OCC(=O)N2CCN(C(=O)c3cccnc3)CC2)cc1 | 17.6% |
| Cc1cccc(C)c1-n1nnnc1C(CCc1ccccc1)N1CCN(C/C=C/c2ccccc2)CC1 (centres undefined) | 8.65% |
| O=C(NCc1ccc(Cl)cc1)c1cc(=O)nc2sc(-c3ccccc3)nn12 | 36% |
| Cc1ccc2oc(=O)c3cnn(CC(=O)N4CCCCCC4)c3c2c1 | 31% |
| Cc1cs/c(=N\N=C\c2ccc(O)cc2)n1Cc1ccco1 | 34.7% |
| COc1ccc(-n2c(Cc3cccn3C)nnc2SCC(=O)Nc2cc(C)cc(C)c2)cc1 | 7.81% |
| COc1ccccc1N1CCN(C(=O)c2cc(-c3ccc(Br)cc3)on2)CC1 | 20.4% |
| N#Cc1ccc(C(c2nnnn2CCc2ccccc2)N2CCCCCC2)cc1 (centres undefined) | 34.1% |
| COc1ccc(-c2cc(C3CCN(c4ncccc4[N+](=O)[O-])CC3)[nH]n2)cc1 | 32.3% |
| CCOc1ccc(C(C)=O)cc1COC(=O)c1cnc(Cl)c(Cl)c1 | 14.3% |
| O=C(/C=C/c1ccc(Cl)cc1)N1CCN(c2ccccc2[N+](=O)[O-])CC1 | 88.6% (active) |
| Cc1ccc(S(=O)(=O)N2CCN(CC(=O)N/N=C/c3ccc(Br)s3)CC2)cc1 | 41.9% |
| Cc1ccc(OCCNC(=O)CCNS(=O)(=O)c2ccc(Br)cc2)cc1 | 17.6% |
| CC(=O)/C(=N\Nc1ccc(Cl)cc1Cl)Sc1cccc2cccnc12 | 43.2% |
| COc1cccc(NC(=O)Cn2c3ccc(F)cc3c3nc4n(c(=O)c32)CCS4)c1 | 41.9% |

| SMILES | inhibition |
| --- | --- |
| COc1ccc(Nc2cc(Sc3ccc(OC)cc3)ncn2)cc1 | 25.1% |
| CC(C)N(Cc1ccccc1)C(=S)Nc1ccc(OC(F)F)cc1 | 24.2% |
| O=C(CC(c1ccccc1)c1ccccc1)NCC(O)c1ccc([N+](=O)[O-])cc1 (centres undefined) | 32.1% |
| CCOc1ccc(CCN2C(=S)N([C@@H](CC(C)C)CN3CCC[C@@H]3CN3C(=S)NC[C@@H]3Cc3ccc(O)cc3)C[C@@H]2Cc2ccc(O)cc2)cc1 | 26.9% |
| O=C(COc1ccc2ccccc2c1)N1CCN(C(=O)c2cccs2)CC1 | 61% (active) |
| CC1CCc2sc3nc(N4CCN(CCO)CC4)n4ncnc4c3c2C1 (centres undefined) | 67.9% (active) |
| Cc1ccc2oc(=O)c3cnn(CC(=O)N(Cc4ccco4)C4CCCCC4)c3c2c1 | 76.3% (active) |
| COc1ccccc1N1CCN(C(=O)c2cc(=O)c3cc(C)ccc3o2)CC1 | 76% (active) |
| COc1ccc(-c2cn(-c3ccc(OC)cc3)c(=S)[nH]2)cc1 | 68% (active) |
| Cc1ccc(O/C=C2\OC(=O)c3ccccc32)cc1 | 16% |
| CCC(C)(C)NC(=O)c1cc([N+](=O)[O-])ccc1N1CCCCC1 | 42.4% |
| CC1(Cc2ccccc2C#N)C(=O)Nc2ccc(-c3ccc4[nH]ccc4c3)cc21 (centres undefined) | 31.6% |
| CC(=O)c1nn(-c2ccc(C)cc2)cc1C(=O)c1cccc(Br)c1 | 45.6% |
| CC(C)Cc1ccc(-c2cc3nc(NCc4cccc(Cl)c4)ccn3n2)cc1 | 51.8% (active) |
| COc1ccc(/C=N/N=C/c2c[nH]c(=O)c(C#N)c2Nc2ccccc2)cc1 | 79.2% (active) |
| O=C(COc1ccc(Cl)cc1)N1CCN(S(=O)(=O)c2ccc(Cl)cc2)CC1 | 72.8% (active) |
| Cc1ccc(S(=O)(=O)N2CCN(C(=O)CSc3cc(C)ccc3C)CC2)c(C)c1 | 33.4% |
| COc1ccc(OCC(=O)N2CCN(C(=O)c3cccs3)CC2)cc1 | 30.8% |
| COc1ccc([C@H]2CC(=O)C=C(c3ccc(C)cc3)C2)cc1 | 56.3% (active) |
| Cc1ccc(S(=O)(=O)NCCNC(C)c2ccc(Br)cc2)cc1 (centres undefined) | 9.45% |
